gsp antag: gsp mutant antagonism; gsp-mutant cells, cAMP HTRF, 30 min; Potency, µM (doses to about 76.9 µM), hits mostly inhibitors; hit rate 0.4% among 340,000; AID 624288; calls by dose curve; cell line not stated here;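 further: intracellular cAMP measured with PDE inhibitor Ro 20-1724 present during compound exposure; nearly all actives have a fitted effect of over 65% in size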
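HTRF cAMP measurement after 30 min RT detection following 30 min, 37C compound treatment alongside […] (added as 300 uM solution) in G418-selected cells seeded at 2000/well and grown 16–24 h.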
gsp agonist: gsp mutant agonism | Potency, µM (highest dose often 76.9 µM), hits mostly activators | hit rate 0.13% among 340,000 | gsp mutant cells, cAMP HTRF, 30 min; active means well fitted activation curve with a large enough effect; inconclusive means small, poorly fitted or top-dose-only effect, or another doubt; inactive means no such curve, though single readings can be large or run the other way; cell line not stated here;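 further: phosphodiesterase inhibitor Ro 20-1724 added with compounds to block cAMP breakdown; nearly all actives have a fitted effect of over 60% in size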
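Cells in DMEM/10% FBS with G418 were pretreated with compounds in DMSO plus […] (300 uM stock) for 30 min at 37C. cAMP was measured by HTRF (cAMP-d2 plus anti-cAMP antibody-K) after 30 min at room temperature.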
RXFP1 antagonist: RXFP1 (human) relaxin receptor antagonism; Q9HBX9; HEK293-RXFP1, relaxin-stimulated cAMP HTRF, 30 min; active compounds read low; activity change, negative = inhibition, % at 57.5 µM; hit rate 0.59% among 350,000; AID 1259400;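 active means activity change of -60% or lower, but not beyond a set lower limit; inconclusive means change between -60% and -40%, or beyond the set limit; inactive means change above -40%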
RXFP1 ag: RXFP1 (human) receptor agonism. Q9HBX9. HEK293T-RXFP1 cAMP TR-FRET, 30 min; response scale: percent of porcine relaxin response, buffer zero. Potency, µM (highest dose often 57.5 µM), usual class: activators. hit rate 0.3% among 370,000. AID 2676; active means well fitted activation curve with a large enough effect; inconclusive means small, poorly fitted or top-dose-only effect; further: nearly all actives have a fitted effect of over 60% in size
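cAMP rise read by TR-FRET after 30 min, 37C compound exposure (up to 58 uM) in RXFP1-transfected HEK293 cells with Ro 20174 present. EC50 from Hill-equation fits, with 29 nM porcine relaxin as 100% and buffer as basal.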
A number is an active result; n = inactive; u = inconclusive; x = no result given; [ ] = dose if it differs, or a comment. Most compounds without a hit are left out; they make up all but 0.9% or so of the library.

SMILES	gsp antag	gsp agonist	RXFP1 antagonist	RXFP1 ag
CC(CCc1ccccc1)NC(=O)C1CCN(c2nnc(-n3cccc3)s2)CC1 (configuration not stated)	n	12.6µM	x	n
Cc1ccc(C)c(CSc2cn(CC(=O)N3CCCC3)c3ccccc23)c1	x	x	-74	n
COc1cc(/C=N/NC(=O)c2ccccn2)ccc1OC(=O)c1ccccc1Br	u	n[15.4 µM]	-97.3	n
C=CC[n+]1c(-c2ccc(C)cc2)csc1Nc1c(C)n(C)n(-c2ccccc2)c1=O	n	n[15.4 µM]	u	n
Cc1cc(N2CCC(C)CC2)nc2ccc(NC(=O)/C=C/c3cccc(Cl)c3)cc12	x	x	x	n
Cc1nc2c(C(=O)NCCc3ccc(Cl)cc3)cnn2c(C)c1Cc1ccc(F)cc1	x	x	-61.4	n
Cc1cccc(Cl)c1NC(=O)N1CCN(c2ccnc3cc(Cl)ccc23)CC1	28µM	n	n	n
Cc1ccc(S(=O)(=O)N(C)c2ccc(C(=O)Nc3cccc(C)n3)cc2)cc1	35µM	n[15.4 µM]	n	n
Cc1nc(SC(C)C(=O)Nc2ccccc2Cl)cc(-c2ccccc2)n1 (configuration not stated)	x	x	-72.2	n
Cc1cc(NS(=O)(=O)c2ccc(N)cc2)nc(C)n1	x	x	n	x
C=C1C(=O)c2sccc2C(c2ccc(OC)c(OC)c2)C1COC(C)=O (configuration not stated)	n	n	-103.5	x
c1ccc(C(O[C@H]2CCCN(CCc3ccc4c(c3)OCO4)C2)c2ccccc2)cc1	x	x	-61.6	x
Cc1ccc(CN2C(=O)c3ccccc3CC2(C)C(=O)NC2CCCCC2)cc1 (configuration not stated)	x	x	n	n
CCCCCCCCCCCCCCCC[N+](C)(C)CC	n	x	-87	n
CC(=O)c1c(C)[nH]c(C(=O)OCC(=O)Nc2cc(Cl)ccc2[N+](=O)[O-])c1C	35.5µM	u	n	n
COc1cc(C(=O)Nc2nc(-c3ccc(F)cc3)cs2)ccc1OCC(=O)N1CCOCC1	35.5µM	n	n	n
Cc1cccc(-c2nc(CCNC(=O)Cc3ccccc3)cs2)c1	x	x	n	n
Cc1[nH]c(N=Nc2ccccc2)nc1N=Nc1ccccc1	n	n[15.4 µM]	-94	n
CN(C(=O)CCN1C(=O)/C(=C/c2ccc(F)cc2)SC1=S)C1CCS(=O)(=O)C1 (configuration not stated)	x	n	n	x
CCCCn1c(=N)n(CCOc2ccccc2OC)c2ccccc21	x	x	n	n
CN(C)C(=S)Nc1cccc(-c2n[nH]c(=S)o2)c1	n	n[15.4 µM]	n	n
Cc1ccc(S(=O)(=O)N(C)c2ccc(C(=O)Nc3ccccn3)cc2)cc1	n	n	n	n
Cc1cc(=O)oc2c3c(ccc12)OCN(Cc1ccccc1Cl)C3	x	x	x	n
O=C(NC1CCCCC1)c1ccc(CNc2nc(=S)[nH]c3ccccc23)cc1	n	n[15.4 µM]	-80.8	n
COc1cc(/C=N/NC(=O)c2ccccn2)ccc1OC(=O)c1ccc(Br)cc1	n	n	n	n
SMILES	gsp antag	gsp agonist	RXFP1 antagonist	RXFP1 ag
O=c1oc2ccccc2c(Nc2ccc(F)cc2)c1[N+](=O)[O-]	u	n	n	n
O=C(N/N=C\c1ccncc1)c1ccccc1O	n	n[15.4 µM]	n	n
CC(C)(C)C(=O)N1N=C(c2ccc(NS(C)(=O)=O)cc2)CC1c1cccs1 (configuration not stated)	11.2µM	n[15.4 µM]	u	n
Cc1[nH]n(-c2ccccc2)c(=O)c1C(c1ccc(O)c([N+](=O)[O-])c1)c1c(C)[nH]n(-c2ccccc2)c1=O	11.2µM	n	n	x
CCCCCC[N+](C)(C)CCSSCC[N+](C)(C)CCCCCC	n	n	n	n
N#C/C(=C\c1ccc(O)c([N+](=O)[O-])c1)c1nc2ccccc2s1	35µM	n[15.4 µM]	n	n
COc1ccc(CCNC(=O)c2c([S-])n(-c3ccc(C)cc3)c3cccc[n+]23)cc1	n	n	n	n
O=[N+]([O-])c1cccc(NC2=NCCC2)c1	n	n[15.4 µM]	-64	n
COc1ccc(N2C(=NC(=O)C3CCCCC3)SC3CS(=O)(=O)CC32)cc1OC (configuration not stated)	n	n	n	n
CCN(CC)CC(=O)Nc1c(C)cccc1C(=O)OC	x	x	n	x
CCOC(=O)C1CCN(C(=O)c2cnn(-c3ccc(F)cc3)c2-n2cccc2)CC1	x	x	x	n
COc1cccc(-c2nc(SCC(=O)Nc3nc(-c4ccccc4)c(C)s3)[nH]c(=O)c2C#N)c1	n	n[15.4 µM]	-70.8	n
